Source: PubChem (National Center for Advancing Translational Sciences (NCATS))
D1 ag: activates the human D1 dopamine receptor; activation, % at 2 µM; P21728; HEK293 T-REx D1 cells, calcium flux, agonist mode; 1% of 360,000 active; note: 0% is about no effect
Target sequence (P21728 whole entry, looked up): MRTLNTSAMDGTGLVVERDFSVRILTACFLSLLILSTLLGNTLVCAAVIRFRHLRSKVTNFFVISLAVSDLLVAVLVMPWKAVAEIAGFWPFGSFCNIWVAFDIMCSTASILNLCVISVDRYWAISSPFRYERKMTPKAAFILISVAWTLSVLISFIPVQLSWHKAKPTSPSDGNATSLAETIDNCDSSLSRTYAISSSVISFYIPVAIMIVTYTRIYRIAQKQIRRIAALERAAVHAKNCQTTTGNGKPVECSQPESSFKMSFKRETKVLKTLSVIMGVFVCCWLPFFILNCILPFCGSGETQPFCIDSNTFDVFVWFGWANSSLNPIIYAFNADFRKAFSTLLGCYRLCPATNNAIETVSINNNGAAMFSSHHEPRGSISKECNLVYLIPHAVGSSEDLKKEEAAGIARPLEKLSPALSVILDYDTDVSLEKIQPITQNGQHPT
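Inducible HEK293 T-REx D1 cells, force-coupled to calcium signalling, were plated at 4000 cells/well with tetracycline and held overnight at 30 C. After no-wash calcium dye loading, compound-evoked calcium rise over 180 s flagged agonists.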
TRHR PAM: allosteric enhancers of human TRH receptor; enhancement, % at 2 µM; AID 493056; 0.66% of 360,000 active; TRHR cells, fluo-8 calcium fluorescence, EC20 TRH enhancement; P34981; in the data active = enhancement above about 30%; note: 0% is about no effect
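TRHR-expressing cells loaded with fluo-8 calcium dye were read kinetically (ex 480/em 530) during compound addition, then stimulated with an EC20 of TRH (10 nM final). Enhancement of the Gq-mediated intracellular calcium response was scored.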
D1 PAM: enhances dopamine response at the human D1 receptor. 0.036% of 360,000 active. potentiation, % at 10 µM. P21728. HEK293 TREx D1 cells, calcium flux, dopamine EC20 potentiation; in the data active = potentiation above about 30%; note: 0% is about no effect
D1 antagonist: antagonists of human D1 dopamine receptor. activity change, negative = inhibition, % at 10 µM. P21728. AID 504652. 3.2% of 360,000 active. HEK293 TREx D1 cells, calcium flux, dopamine EC80; active compounds read low; in the data active = activity change below about -30%; note: % is set by controls: 0 for no effect and ±100 for the full control effect
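Allosteric or orthosteric antagonism assessed as attenuation of the calcium response to EC80 dopamine, added 180 s after compound, in induced HEK293 Trex D1 cells loaded with no-wash calcium dye.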
TRHR ag: TRH receptor (human) agonism; 0.18% of 360,000 active; AID 493084; P34981; activation, % at 2 µM; TRHR cells, calcium flux fluo-8, FDSS agonist mode; note: 0% is about no effect
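Agonist-mode FDSS calcium read (Ex 480/Em 530, 1 s cycles) in 1536-well TRHR cells with fluo-8 dye, after 10-cycle baseline and 23 nL compound addition; TRH at EC20 (10 nM final) added afterwards for the enhancer phase.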
* marks the source's active call; other numbers are inactive results. A selection: hits, their analogues and other compounds. The true share with any hit is near 4.6%. Cut-off read from the data, not from the text of the source, unless noted: active = activation above about 30%; inactive = the rest.

What do the screens show for `O=C(NCc1ccccc1CN1CCCC1)c1ccc(Cl)c(S(=O)(=O)N2CCCC2)c1`?
D1 ag: 12; TRHR PAM: -2; D1 PAM: -8; D1 antagonist: -51*; TRHR ag: 0

Results for CCCc1c(C)c2ccccc2[nH]c1=O ?
D1 ag: 1; TRHR PAM: 41*; D1 PAM: -7; D1 antagonist: -6; TRHR ag: -1

Results for CCC1=C(OC(=O)N(CC)CC)N2C(=O)OC(=NCc3ccccc3)[C@]2(C)[C@H]2C1=CC[C@H]1C(=O)N(CC)C(=O)[C@H]12 ?
D1 ag: 1; TRHR PAM: -6; D1 PAM: -8; D1 antagonist: -35*; TRHR ag: 0

What do the screens show for `CCOc1ccccc1CNC(=O)c1ccc(Sc2ccc(Cl)cc2)c(NC(C)=O)c1`?
D1 ag: 3; TRHR PAM: 1; D1 PAM: -3; D1 antagonist: -39*; TRHR ag: 0

What do the screens show for `COCCOc1ccc(C(F)(F)F)cc1NC(=O)COC(=O)c1cc[n+]([O-])cc1`?
D1 ag: 6; TRHR PAM: 13; D1 PAM: -4; D1 antagonist: -17; TRHR ag: 0

Results for C=CCOC(=O)Nc1snnc1C ?
D1 ag: 1; TRHR PAM: -6; D1 PAM: 3; D1 antagonist: 10; TRHR ag: 0

What do the screens show for `CCC1CCCCN1C(=O)Cn1c(=O)oc2cc(S(=O)(=O)N3CCCCC3)ccc21` (stereo unspecified)?
D1 ag: -2; TRHR PAM: -4; D1 PAM: -3; D1 antagonist: 1; TRHR ag: 0

What do the screens show for `Cc1cn2c(=O)cc(COc3ccc(C(C)(C)C)cc3)nc2s1`?
D1 ag: 3; TRHR PAM: -6; D1 PAM: 0; D1 antagonist: 11; TRHR ag: -1

What do the screens show for `Cc1ccccc1S(=O)(=O)NCc1ccc(N2CCN(C)CC2)cc1`?
D1 ag: 5; TRHR PAM: 2; D1 PAM: -1; D1 antagonist: 1; TRHR ag: 0

What do the screens show for `Cc1ccc(-n2nnnc2SCC(=O)Nc2cc(C)on2)c(C)c1`?
D1 ag: 0; TRHR PAM: 2; D1 PAM: -7; D1 antagonist: -17; TRHR ag: -1

How did CNC(=S)N(CCc1c(C)[nH]c2ccc(F)cc12)Cc1ccco1 do in these assays?
D1 ag: 4; TRHR PAM: 2; D1 PAM: -4; D1 antagonist: -29; TRHR ag: -1

What do the screens show for `Cc1ccc(NC(=O)CCn2c(=O)c3cccn3c3ccccc32)c(Cl)c1`?
D1 ag: 16; TRHR PAM: -1; D1 PAM: -4; D1 antagonist: -11; TRHR ag: 0

What do the screens show for `CC(C)CCNC(=S)Nc1ccc([N+](=O)[O-])cc1`?
D1 ag: 34*; TRHR PAM: -11; D1 PAM: -3; D1 antagonist: -46*; TRHR ag: 3

What do the screens show for `CCOc1ccccc1NC1=CC(=O)CC(c2ccccc2)C1` (stereo unspecified)?
D1 ag: 4; TRHR PAM: -1; D1 PAM: 3; D1 antagonist: -31*; TRHR ag: -1

What do the screens show for `CCc1ccccc1NC(=O)Cn1c(=O)oc2ccccc21`?
D1 ag: 3; TRHR PAM: 5; D1 PAM: -7; D1 antagonist: 2; TRHR ag: 0

What do the screens show for `CCOc1nc2cnccc2n(CC(=O)Nc2ccccc2C(=O)OC)c1=O`?
D1 ag: 2; TRHR PAM: -2; D1 PAM: 1; D1 antagonist: -6; TRHR ag: 0

What do the screens show for `Cc1cccc(C)c1NC(=O)N1CCCCCCC1`?
D1 ag: 1; TRHR PAM: 39*; D1 PAM: -2; D1 antagonist: 6; TRHR ag: 0

How did CC(C)CCOc1cccc(OCC(=O)Nc2ccncc2)c1 do in these assays?
D1 ag: 13; TRHR PAM: -4; D1 PAM: -6; D1 antagonist: -31*; TRHR ag: 1
